NS1 inh: influenza NS1 inhibition; 270,000 tested, 0.4% active; Potency, µM (doses to about 46.1 µM), inactives show top-dose activity, positive = more growth; calls by dose curve; note: actives are rising curves; nearly all actives have a fitted effect of over 50% in size
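Read-out: OD600 growth recovery of NS1-expressing budding yeast. Cells grown overnight at 30C in -URA glucose medium, washed, resuspended and diluted 1:100 in 2% galactose assay medium, pH 6.0. Same strain lacking NS1 served as positive control.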
Pf growth 48h: P. falciparum growth inhibition at 48 hours (one generation). Potency, µM (highest dose often 28.7 µM), without a hit: at the highest dose activity change, negative = inhibition, actives largely listed as inhibitors. P. falciparum luciferase growth in erythrocytes, 48 h. 310,000 tested, 5.9% active; note: % is set by controls: 0 for no effect and ±100 for the full control effect
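Cell-based growth assay: transgenic P. falciparum expressing firefly luciferase, cultured in red cells within RPMI 1640 containing 0.5% w/v Albumax, 24 mM bicarbonate and gentamycin. A drop in luciferase activity indicates inhibition.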
Sm TGR block: blocks Schistosoma mansoni thioredoxin glutathione reductase; Q962Y6; Potency, µM (titrated, usually from 114 µM), without a hit: at the highest dose activity change, negative = inhibition, most hits filed as inhibitors; AID 485364; 360,000 tested, 3% active; purified TGR, DTNB reduction, TNB absorbance 405 nm; note: % is set by controls: 0 for no effect and ±100 for the full control effect; nearly all actives have a fitted effect of over 60% in size
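TGR 20 nM + NADPH 100 uM (dispensed conc.), cpd preinc 15 min RT; start with NADPH (500 uM addition) then DTNB (15 mM addition). Kinetic TNB absorbance, 405 nm filter. Four-parameter Hill fit across titration.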
Pf growth 96h: inhibits malaria parasite growth, 96 h; P. falciparum luciferase reporter growth, 96 h; Potency, µM (top dose mostly 28.7 µM), for the others: at the highest dose activity change, negative = inhibition, hits mostly inhibitors; 320,000 tested, 6.9% active; AID 504834; note: % is set by controls: 0 for no effect and ±100 for the full control effect
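Parasite growth measured via integrated firefly luciferase reporter in P. falciparum. Infected erythrocytes at 2% hematocrit, 0.05% parasitemia final were treated 96 hours at 37 C under 5% CO2, and luminescence was read.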
AMA1 RON2 block: disrupts binding of P. falciparum AMA1 to RON2 | 360,000 tested, 0.2% active | Potency, µM (titrated, usually from 58.2 µM), without a hit: top-dose activity change, negative = inhibition, actives largely listed as inhibitors | AID 720542 | AlphaScreen AMA1-biotinylated RON2 peptide binding;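 note: 0% = vehicle wells and -100% = peptide control; nearly all actives have a fitted effect of over 45% in size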
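AMA1 (3D7) with his tag at 25 nM final met compounds first, then biotinylated RON2 peptide at 25 nM; detection used donor plus acceptor beads, 10 µg/mL apiece, read by AlphaScreen after 30 min at room temperature.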
Active calls of the source: *; ? = inconclusive; . = no result shown; [ ] = dose if it differs, or a comment. The list is not random: actives were taken first. Their share in the collection is about 11%. Unless noted, calls come from the whole dose curve; as a rule, active = well fitted curve in the direction sought with a large enough effect; inconclusive = small, poorly fitted or top-dose-only effect, or another doubt; inactive = no such curve, though single readings can be large; an effect the other way counts as inactive or inconclusive. Potency is the fitted concentration of half-maximal effect.

SMILES	NS1 inh	Pf growth 48h	Sm TGR block	Pf growth 96h	AMA1 RON2 block
Cc1cc(C)c(S(=O)(=O)Nc2cc(SCC(=O)O)c(O)c3ccccc23)cc1C	-34%	10µM*	8.9µM*	2.6µM*	-20%
CC1Cc2ccccc2N1S(=O)(=O)c1cnc(Cl)c(Br)c1 (stereo unspecified)	-1%	-29%	7.9µM*	?	-4%
COc1cccc2cc(C(=O)Nc3ccc(CC(=O)O)cc3)c(=O)oc12	.	.	-6%	.	.
COCCn1c(-c2ccco2)nc2nc3ccccc3nc21	-13%	-4%	7%	-10%	-6%
O=C(c1ccc(F)cc1)N1CCN(c2ccc([N+](=O)[O-])c(N3CCCCC3)c2)CC1	-17%	-9%	-15%	?	?
CCC(=Nc1ccccc1OC)C1=C(O)CC(c2ccccc2)CC1=O (stereo unspecified)	.	-23%	9%	0.41µM*	-5%
c1ccc(Cn2c(CNc3nc4ccccc4n3CCN3CCOCC3)nc3ccccc32)cc1	-20%	12µM*	0%	9%[5.75 µM]	15%
COc1ccccc1-c1nnc(SC/C(O)=C(\C#N)c2nc3ccccc3[nH]2)n1C1CCCCC1	?	?	-1%	?	41%
OCCCCCN=c1cc(-c2ccccc2)oc2ccc(Cl)cc12	-12%	?	-29%	13µM*	7%
Cc1nn(C(=O)c2cccc(Cl)c2)c(C)c1S(=O)(=O)N1CCOCC1	.	.	20µM*	.	.
CCCCN(CC)CCNC(=O)c1cc2c(-c3ccc(Cl)cc3)nn(C)c2s1	-7%	0.33µM*	13%	-1%	-18%
Cc1ccc(-n2nnnc2SCc2ccc(C(=O)O)cc2)cc1C	-40%	9%	28%	27%	-14%
O=C(OCC(=O)N1CCCCC1)c1ccc2ccccc2n1	.	.	.	.	12%
Cc1c(C(=O)N(Cc2cccc(Br)c2)C2CCS(=O)(=O)C2)oc2ccc(F)cc12 (stereo unspecified)	29%	?	7%	13µM*	6%
CC1(C)Cc2c(ccc3ccccc23)/C(=C/C#N)N1	15%	0%	45µM*	0%	0%
COc1cccc(-n2cnnc2SCC(=O)NC2CC2)c1	.	-10%	-24%	-23%	2%
Cc1cc(C(=O)OC(C)C(=O)N2CCc3ccccc32)ccc1[N+](=O)[O-] (stereo unspecified)	.	-13%	-1%	12%	?
Cc1ccc(S(=O)(=O)N2CCC(=O)N(C(COCc3ccc(C(F)(F)F)cc3)Cc3ccccc3)CC2)cc1 (stereo unspecified)	?	?	-18%	7.4µM*	-1%
COc1cccc(C(C(=O)NC2CCCC2)N(Cc2ccco2)C(=O)c2ccco2)c1OC (stereo unspecified)	12%[9.22 µM]	?	-11%	100%	-9%
COc1ccc(-c2nn(-c3ccccc3)cc2C(=O)NC(=S)Nc2cc(Cl)ccc2Cl)cc1	0%	2.9µM*	-15%	5.2µM*	3%
CCN(CC)C(=O)CC(c1ccc(OC)cc1)c1c(O)cc(OC)cc1OC (stereo unspecified)	5%	?	-8%	-15%	-1%
COc1ccc(OC)c(CN2CCN(Cc3cc(=O)oc4cc(O)ccc34)CC2)c1	4%	3.7µM*	-16%	2.6µM*	-14%
CC(C)CCNC(=O)c1ccc(Cn2c(SCC(=O)NC(C)C)nc3ccccc3c2=O)cc1	.	.	16%	.	.
CC(=O)c1cccc(S(=O)(=O)N2CCC(c3nc4ccccc4[nH]3)CC2)c1	-9%	-3%	22%	7%	-4%
Cn1nc(-c2ccccc2F)c2cc(C(=O)NCc3ccc(Cl)cc3)sc21	.	.	-5%	.	.
CNc1cc(-c2ccc(OC)nc2)ncn1	.	.	.	.	6%
O=[N+]([O-])c1ccc(O)c(/C=N/n2c(CO)nc3ccccc32)c1	-45%	?	0%	13µM*	9%
